Experiment [1] can be described thus: qHTS Assay for Identifying Gametocytocidal Compounds (AID 743244). Further: potency means the concentration at half of the fitted maximal effect.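 On max response: on the % scale 0 is the no-effect control and ±100 the full control effect; actives lower the fluorescent signal which means gametocytes are killed.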 The conditions noted are these: P. falciparum 3D7 stage III-V gametocytes, alamarBlue, 72 h; max response: stronger effect = lower value. The procedure, abridged:
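3D7 gametocytes, stages III–V, 20,000/well; cpd 72 h, 37 °C/5% CO2; + alamarBlue 24 h; fluor. Ex 525/Em 598.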

Experiment [2] can be described thus: qHTS assay for cell viability of HEK293 cells (AID 743288). Further: on the % scale 0 is the no-effect control and ±100 the full control effect; nearly all actives have a fitted effect of over 50% in size. The conditions noted are these: ATP luminescence (CellTiter-Glo), 18 h, stronger effect = lower value. The procedure, abridged: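 Readout is luciferase-coupled ATP content (CellTiter-Glo luminescence, 30 min room temperature) as a measure of metabolically competent cells. Parental HEK293 cells were plated 5 h or more before compound addition, then treated 18 h at 37 C.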

A short description of experiment [3]: qHTS assay for cell viability of the p53RE-bla HCT-116 cell line (AID 743292). Further: on the % scale 0 is the no-effect control and ±100 the full control effect; nearly all actives have a fitted effect of over 55% in size. The procedure, abridged: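 CellSensor p53RE-bla HCT-116 cells, 4,000/well, preincubated 5 h at 37 C, then exposed to compounds in DMSO for 16 h at 37 C. Viability read as CellTiter-Glo luminescence (intracellular ATP) after 30 min at room temperature.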
Experiment [4] is described as follows: qHTS assay for measurement of the activity of small molecule inhibitors on Zika virus induced Caspase-3 activity in human iPSC derived neural progenitor cells (hNPCs) (AID 1224857). Further: nearly all actives have a fitted effect of over 65% in size. Further: potency means the concentration at half of the fitted maximal effect. Summed up: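 Cells were plated at 350 per well and grown 16 to 20 hours. Compound pretreatment lasted one hour, after which ZIKV (2 FFU/cell) was added for 6 hours. Percent inhibition was normalized between uninfected and infected controls.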

Experiment [5] is described as follows: qHTS assay for measurement of the activity of small molecule inhibitors on Zika virus induced Caspase-3 activity in human astrocytoma cells (AID 1224859).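 Further: plate controls were ZIKV-infected untreated cells for no effect and uninfected cells for full effect.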 Summed up: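 Percent inhibition of virus-induced caspase-3/7 signal is calculated against uninfected and ZIKV-infected control cells. Cells are SNB-19, infected at 2 FFU/cell for 6 h after 1 h compound exposure.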

A short description of experiment [6]: qHTS assay to identify small molecule inhibitors of chordoma cells - UCH-1 (AID 1259355). Further: on the % scale 0 is the no-effect control and ±100 the full control effect; nearly all actives have a fitted effect of over 55% in size. The procedure, abridged: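 A 48hr growth-inhibition format: each drug tested at 15 concentrations together with added auranofin, camptothecin, doxorubicin, rubitecan and topotecan, with cell viability quantified as CellTiter-Glo luminescence.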
Experiment [7] is described as follows: qHTS assay to identify small molecule inhibitors of chordoma cells - UCH-2 (AID 1259356). Further: potency means the concentration at half of the fitted maximal effect.
The nature of experiment [8]: P-glycoprotein substrates identified in KB-8-5-11 adenocarcinoma cell line, qHTS therapeutic library screen (AID 1346987). Further: nearly all actives have a fitted effect of over 65% in size. Further: potency means the concentration at half of the fitted maximal effect. Summed up:
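Human cervical adenocarcinoma KB-8-5-11 cells, selected in colchicine to over-express P-gp and assayed without it, were exposed for 72 h to titrated compounds. An ATP-based luminescent viability signal gave AC50.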

The nature of experiment [9]: NS1 protein of Zika virus - qHTS assay to identify small molecule inhibitors in human HEK 293 cells (AID 1347053).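 Further: plate controls were infected untreated cells for no effect and uninfected cells for full effect; nearly all actives have a fitted effect of over 55% in size.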 The procedure, abridged: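 Read-out is a two-antibody TR-FRET for ZIKV NS1, normalized between uninfected cells and infected cells. Compound added 1 h before MR766 infection at MOI 0.5; human HEK 293 cells incubated 24 h, 37 C.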
The nature of experiment [10]: qHTS profiling for inhibitors of Plasmodium falciparum (3D7) proliferation (AID 743322; call rule not given here;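 further: infected erythrocytes exposed to compound for 72 h before lysis; 100% = DMSO vehicle wells and 0% = 0.29 µM artemisinin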). The conditions noted are these: P. falciparum 3D7 proliferation; at 28.7 µM (top of the series) unless noted. Summed up: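 Parasite DNA was quantified by SYBR Green I fluorescence (ex 485, em 535 nm) after overnight lysis in saponin/Triton buffer at room temperature. Cultures at 0.3% parasitemia and 2.5% hematocrit were first exposed to compound for 72 h at 37 C; signals were normalised to artemisinin (0.29 uM) and vehicle wells.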

Experiment [11] in a line: qHTS profiling for inhibitors of Plasmodium falciparum (DD2) proliferation (AID 743323; call rule not given here). The conditions noted are these: lower = more inhibition; at 28.7 µM (top of the series) unless noted. The procedure, abridged: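 Parasite DNA quantified by SYBR Green fluorescence (ex 485, em 535 nm) after saponin/Triton lysis and overnight dark incubation. Cultures: 0.3% parasitemia, 2.5% hematocrit, 72 h, 37 C; data scaled between DMSO and 0.29 uM artemisinin.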

Experiment [12] is described as follows: qHTS profiling for inhibitors of Plasmodium falciparum (HB3) proliferation (AID 743324).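 Further: 100% = DMSO vehicle wells and 0% = artemisinin-treated control wells.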 The conditions noted are these: Plasmodium falciparum HB3 blood-stage proliferation; at 28.7 µM (top of the series) unless noted. The procedure, abridged:
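SYBR Green fluorescence (485 ex/535 em) of lysed cultures, incubated overnight at room temperature in the dark, quantifies parasite DNA. Infected erythrocytes at 0.3% parasitemia and 2.5% hematocrit were exposed 72 h; values normalized to DMSO and 0.29 uM artemisinin controls.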

Experiment [13] can be described thus: P-glycoprotein substrates identified in KB-3-1 adenocarcinoma cell line, qHTS therapeutic library screen (AID 1346986). Further: nearly all actives have a fitted effect of over 60% in size. The conditions noted are these: KB-3-1 parental cells viability, CellTiter-Glo, 72 h. Summed up:
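Using luminescence to quantify ATP, parental and P-gp-overexpressing KB cells were compared after 72 h compound titration. KB-8-5-11 was also run with the P-gp inhibitor tariquidar.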

“And” between values parts separate entries of the source, which are not always exact repeats. Identical values can stand only once. Records with an inconclusive call do not appear. The source made the active and inactive calls. Unless noted, the call rests on the fitted dose curve; in most records, active means well fitted curve in the direction sought with a large enough effect; inconclusive means small, poorly fitted or top-dose-only effect, or another doubt; inactive means no such curve, though single readings can be large; an effect the other way counts as inactive or inconclusive.

Consider `C=C[C@@]1(C)CC(=O)[C@]2(O)[C@@]3(C)[C@@H](O)CCC(C)(C)[C@@H]3[C@H](O)[C@H](OC(C)=O)[C@@]2(C)O1`, for which the max response in experiment [1] is -8.6% (inactive); in experiment [2], -8.77% (inactive). Besides, the compound was classed as inactive in [3] and in experiment [5]. Also, the Potency result in [4], in experiment [6], in experiment [7], in experiment [8] and in experiment [9] was “inactive” each time.

Take `O=C(N/N=C/c1ccc([N+](=O)[O-])o1)c1ccc(O)cc1`: the Potency result in experiment [4], in [6], in experiment [7] and in [9] was “inactive” throughout. Besides, the compound was classed as inactive in [5].

Regarding `CCCCCCCCCCCCCCCC(=O)O`, the max response in [2] is -2.84% (inactive). In addition, the call in experiment [3] and in experiment [5] was inactive. Besides, the Potency result in [4], in experiment [6], in [7], in experiment [8] and in experiment [9] was “inactive” throughout.

As for `CCCCCCCCCCCCCC[N+](C)(C)Cc1ccccc1`, the Potency in experiment [1] was 8.91 µM (active). The Potency entry in experiment [4], in [6], in [7] and in experiment [8] was “inactive” each time. The call in experiment [5] was inactive.

In the case of `COc1ccccc1N1CCN(CCCCNC(=O)c2ccc(-c3ccc(C(C)=O)cc3)cc2)CC1`, the Potency result in [4], in [6], in [7] and in experiment [9] was “inactive” each time. Also, in [5], the result was inactive.

For the compound `O=C(NCCc1c[nH]c2ccccc12)c1cccnc1`, in [1], the max response was -3.02% (inactive). In addition, the Potency entry in experiment [4], in [6], in experiment [7] and in [8] was “inactive” throughout. Moreover, the call in experiment [5] was inactive.

As to `Cl/C(=C\n1cncn1)c1ccc(Cl)cc1Cl`, the Potency entry in [4], in experiment [6], in [7] and in experiment [9] was “inactive” in each case. Further, in experiment [5], the compound was called inactive.

Regarding `NC(=O)c1ccccc1O`, the max response in experiment [2] was -5% (inactive). Besides, the result in [3] and in experiment [5] was inactive. The Potency result in [4], in experiment [6], in [7], in experiment [8] and in [9] was “inactive” in each case.

Consider `CC(CNC1CCCCC1)OC(=O)c1ccccc1` (configuration not stated), for which, in experiment [1], the max response is 10.4% (inactive). The remaining parasite growth % (stronger effect = lower value) in [10] was found to be 106% [at 9.63 µM]. In addition, the activity, percent of control in experiment [11] came to 61.4% [at 9.63 µM]. The remaining proliferation (% of control), lower = more inhibition in experiment [12] was determined as 111% [at 9.63 µM]. In addition, the Potency entry in experiment [4], in [6], in experiment [7], in [8] and in experiment [9] was “inactive” throughout. In addition, the result in experiment [5] was inactive.

On to `C#C[C@]1(OC(C)=O)CC[C@H]2[C@@H]3CCC4=C/C(=N/O)CC[C@@H]4[C@H]3CC[C@@]21CC`, for which, in experiment [1], the max response is -2.23% (inactive). Moreover, the Potency result in experiment [4], in [6] and in experiment [7] was “inactive” each time. In [5], the result was inactive. In addition, the Potency in [8] was 6.51 µM (active).

For `CC(C)(C)CC(C)(C)c1ccc(O)c(-n2nc3ccccc3n2)c1`, the max response in [2] was -13.9% (inactive). Also, the Potency entry in experiment [4], in experiment [6], in [7], in [8] and in experiment [9] was “inactive” each time. The result in [5] was inactive.

Regarding `CCOc1ccc(NC(C)=O)cc1`, the max response in experiment [1] is 18.5% (inactive); in experiment [2], -2.1% (inactive) and -6.16% (inactive). Further, the compound was called inactive in experiment [3] and in experiment [5]. For the same compound, the Potency result in [4], in experiment [6], in [7], in experiment [8] and in [9] was “inactive” in each case.

Consider `CN1CCN(CCC(=O)N2c3ccccc3Sc3ccc(C(F)(F)F)cc32)CC1`, for which, in experiment [1], the max response was 2.75% (inactive). The Potency result in experiment [4], in experiment [6] and in experiment [7] was “inactive” each time. Moreover, in [5], the call was inactive.

With `CCCCOC(=O)CC(CC(=O)OCCCC)(OC(C)=O)C(=O)OCCCC`, the max response in experiment [2] was -16.9% (inactive). Further, the compound was called inactive in experiment [3] and in experiment [5]. Also, the Potency result in experiment [4], in experiment [6], in [7] and in experiment [9] was “inactive” in each case.

Regarding `CN1CCN(C2=Nc3cc(F)ccc3Cc3ccccc32)CC1`, the max response in experiment [1] is 29% (inactive). The Potency result in experiment [4], in experiment [6], in [7] and in [9] was “inactive” each time. The compound was classed as inactive in [5].

For `O=c1[nH]c(=O)n([C@H]2C[C@H](O)[C@@H](CO)O2)cc1F`, the max response in experiment [1] is 4.58% (inactive). Moreover, the Potency entry in experiment [4], in experiment [6], in [7] and in [9] was “inactive” throughout. The compound was called inactive in experiment [5].

Regarding `CCN1CCCC(OC(=O)C(c2ccccc2)c2ccccc2)C1` (configuration not stated), the max response in experiment [1] was -3.97% (inactive). For the same compound, the Potency entry in [4], in experiment [6], in [7] and in experiment [9] was “inactive” throughout. Further, in experiment [5], the compound was called inactive.

In the case of `C[C@]12CCC(=O)C=C1C=C[C@@H]1[C@@H]2CC[C@@]2(C)[C@H]1CC[C@@]21CCC(=O)O1`, the max response in [1] is 1.8% (inactive). Moreover, the Potency result in experiment [4], in experiment [6], in experiment [7] and in experiment [9] was “inactive” throughout. The compound was called inactive in [5].

As to `CCN(CC)CCOc1ccc2c(c1)C(=O)c1cc(OCCN(CC)CC)ccc1-2`, the Potency in experiment [1] was 12.6 µM (active). Besides, the Potency entry in [4], in experiment [6], in [7] and in experiment [9] was “inactive” in each case. In addition, the call in experiment [5] was inactive.

On to `CCCCN=C(N)N=C(N)N`, for which the max response in [1] was 0.948% (inactive). In addition, the Potency result in experiment [4], in experiment [7] and in experiment [9] was “inactive” each time. Besides, the compound was called inactive in experiment [5], in experiment [13] and in [8].

On to `CC[C@H](c1ccc(O)cc1)[C@@H](CC)c1ccc(O)cc1`, for which the max response in [1] is 11.9% (inactive). Also, the Potency entry in experiment [4], in experiment [6], in experiment [7] and in experiment [9] was “inactive” each time. Further, in [5], the call was inactive.

For the compound `CC(=O)O[C@]1(C(C)=O)CC[C@H]2[C@@H]3C=C(Cl)C4=CC(=O)CC[C@]4(C)[C@H]3CC[C@@]21C`, the max response in experiment [1] was -7.79% (inactive). Moreover, the Potency result in experiment [4], in [6], in experiment [7] and in experiment [9] was “inactive” throughout. Moreover, the compound was classed as inactive in experiment [5].

For the compound `NC(N)=NN=C(/C=C/c1ccc([N+](=O)[O-])o1)/C=C/c1ccc([N+](=O)[O-])o1`, the values for the Potency in experiment [4], in experiment [7] and in experiment [8] were 31.6 µM (active), 16.4 µM (active) and 4.61 µM (active), respectively. The result in [5] was inactive.

Consider `CC(C)n1c(/C=C/[C@@H](O)C[C@@H](O)CC(=O)O)c(-c2ccc(F)cc2)c2ccccc21`, for which the max response in experiment [1] was -9.47% (inactive). For the same compound, the Potency entry in [4], in [6], in experiment [7] and in experiment [9] was “inactive” in each case. In experiment [5], the compound was called inactive.

With `COc1cc(N)c(Cl)cc1C(=O)NC1CCN(Cc2ccccc2)CC1`, the max response in experiment [1] was -0.971% (inactive). The Potency entry in experiment [4], in experiment [6], in [7] and in [9] was “inactive” throughout. Moreover, the outcome in experiment [5] was inactive.

As for `COC(=O)C(c1ccccc1Cl)N1CCc2sccc2C1` (configuration not stated), in experiment [1], the max response was 14.8% (inactive). Also, the Potency entry in [4], in [6], in experiment [7] and in [9] was “inactive” each time. Moreover, the compound was classed as inactive in [5].

As to `O=C1c2cccc3c2[C@H](CCC3)CN1[C@@H]1CN2CCC1CC2`, the max response in experiment [1] was -7.45% (inactive). In addition, the Potency result in experiment [4], in experiment [6] and in experiment [7] was “inactive” throughout. In addition, the result in experiment [5] was inactive.

These data come from PubChem BioAssay (NCATS).
